The list is not random: actives were taken first. Their share in the collection is about 21%.
NS1 function inh: inhibitors of influenza NS1 protein function; Potency, µM (highest dose often 46.1 µM); hit rate 0.4% among 270,000; calls by dose curve; note: actives are rising curves; nearly all actives have a fitted effect of over 50% in size
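Read-out: OD600 growth recovery of NS1-expressing budding yeast. Cells grown overnight at 30C in -URA glucose medium, washed, resuspended and diluted 1:100 in 2% galactose assay medium, pH 6.0. Same strain lacking NS1 served as positive control.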
CHX counter: affects cycloheximide protein synthesis inhibition readout, counter-screen; cell reporter, cycloheximide protein synthesis inhibition counterscreen; max response, %; hit rate 12% among 300,000; AID 2314; in the data active = max response mostly above about 13%, no sharp cut-off; inactive = mostly below about 14%; note: read at 38.3 µM for the half of the compounds with a filed dose
Pf growth 96h: P. falciparum growth inhibition at 96 hour, primary screen for plastid delayed-death inhibitors | P. falciparum luciferase reporter growth, 96 h | Potency, µM (top dose mostly 28.7 µM), hits mostly inhibitors | hit rate 6.9% among 320,000
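Erythrocytes infected with luciferase-expressing P. falciparum were dispensed at 2% hematocrit and 0.05% parasitemia (final), then incubated with compounds 96 hours at 37 C in 5% CO2. Luminescence after detection reagent addition reported growth.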
Shiga inhibitor: blocks Shiga toxin action in Vero cells | Vero cells, Shiga toxin protein synthesis inhibition reporter | inhibition, % at 38.7 µM | hit rate 9.2% among 290,000; in the data active = inhibition mostly above about 28%, no sharp cut-off; inactive = mostly below about 43%
Pf growth 48h: P. falciparum growth inhibition at 48 hours (one generation) | P. falciparum luciferase growth in erythrocytes, 48 h | Potency, µM (highest dose often 28.7 µM), hits mostly inhibitors | hit rate 5.9% among 310,000
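Luminescence readout; reporter = integrated firefly luciferase in P. falciparum. RBC culture at 2% hematocrit, 0.1% parasitemia final, 37 C/5% CO2; decreased signal taken as growth inhibition.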
Large screens that a line does not name were inactive. Unless noted, calls come from the whole dose curve; as a rule, active = well fitted inhibition curve with a large enough effect; inconclusive = small, poorly fitted or top-dose-only effect, or another doubt; inactive = no such curve, though single readings can be large or run the other way.

CCn1ncc(NC(=S)Nc2ccc3c(c2)OCO3)c1C(N)=O	CHX counter 15, Shiga inhibitor 68 (no result: NS1 function inh)
Cc1cc(C(=O)COc2cccc3cccnc23)c(C)n1C	Pf growth 96h 3.29µM, Pf growth 48h 11.7µM
Cc1cc(C)cc(NC(=O)Cn2c(=O)oc3cc(S(=O)(=O)N4CCC(C)CC4)ccc32)c1	Pf growth 96h 11.7µM (no result: Pf growth 48h)
COc1ccc(Cc2nnc(NC(=O)c3c(-c4ccccc4)noc3C)s2)cc1	none
CC1(C)c2cc(Cl)ccc2-n2c1cc(O)c(-c1ccccc1)c2=O	none
Cn1c(SCC(=O)NC(=O)NCc2ccco2)nnc1C(F)(F)F	Pf growth 96h inconclusive (no result: Pf growth 48h)
COc1ccc2c(=O)c(N3C(=O)c4ccccc4C3=O)coc2c1	NS1 function inh inconclusive
COc1ccc(C(=O)NCCONC(=O)c2ccc(OC)cc2)cc1	none
CCCCNS(=O)(=O)c1ccc2nc(-c3cccnc3)cc(C(=O)NCCCN(CC)CC)c2c1	Pf growth 96h inconclusive, Pf growth 48h 11.7µM (no result: NS1 function inh)
O=C(N/N=C/C=C/c1ccccc1)c1ccccc1Br	CHX counter 26.1
COc1ccc(C(=O)/C=C2\NCCc3cc(OC)c(OC)cc32)cc1OC	Pf growth 96h 13.1µM, Pf growth 48h 10.4µM
O=C(NCCc1ccccc1)C(=Cc1ccc(C(=O)O)cc1)C(=O)NCCc1ccccc1	Pf growth 96h inconclusive
O=C(NC(=S)N1CCN(Cc2ccccc2)CC1)c1ccco1	Pf growth 96h inconclusive
Cc1cc(C(=O)N/N=C/C=C/c2ccccc2[N+](=O)[O-])c(C)o1	none (no result: NS1 function inh)
O=C1CCC(=O)N1c1ccccc1	none
Cc1ccc(OCCNC(=O)CNC(=O)c2ccccc2Cl)cc1	none (no result: NS1 function inh, CHX counter, Shiga inhibitor)
CCCS(=O)(=O)c1nc(S(=O)(=O)c2ccc(C)cc2)c(N2CCC(C(N)=O)CC2)s1	Pf growth 96h 10µM
CCCCS(=O)(=O)N1C2=NC(C(=O)OC)=C(C(=O)OC)[C@@H]3N(C)c4ccc(OC)cc4[C@]23C[C@H]1C(=O)OC	Pf growth 96h inconclusive, Pf growth 48h 10µM
O=C(COc1ccccc1N1C(=O)c2ccccc2C1=O)c1ccc(Cl)cc1	CHX counter 20.4, Shiga inhibitor 33.6, Pf growth 48h inconclusive
CCCOP(=O)(OCCC)C(Nc1cccc(C(F)(F)F)c1)c1ccc(C)cc1 (stereo not drawn)	Pf growth 96h 12µM, Pf growth 48h inconclusive
CCCCS(=O)(=O)Nc1ccc(N2CCOCC2)c(S(=O)(=O)N2CCOCC2)c1	none
Cc1cc(C)cc(N2C(=O)NC(=O)/C(=C\c3cccn3-c3ccccc3)C2=O)c1	CHX counter 13.5, Pf growth 96h inconclusive
CCOc1cc(C)c(-c2onc(C(F)(F)F)c2-c2csc(C)n2)c(O)c1	Pf growth 96h 1.85µM, Pf growth 48h 1.65µM
CCOP(=O)(c1ccc(N(C)C)cc1)C(O)c1c(Cl)cccc1Cl (stereo not drawn)	Pf growth 96h inconclusive, Pf growth 48h inconclusive
CN1CCN(NC(=O)Nc2ccc(Br)cc2Cl)CC1	CHX counter 16
COc1cccc(-n2c(SCc3c(C)noc3C)nnc2-c2cccc(S(=O)(=O)N(C)C)c2)c1	Pf growth 96h inconclusive, Pf growth 48h 11.7µM
O=C(CSc1nnc(-c2ccccc2)n1Cc1ccccc1)N1CCOCC1	none
CCOC(=O)Cn1c(=O)oc2cc(S(=O)(=O)Nc3ccc(N(CC)CC)cc3C)ccc21	Pf growth 96h inconclusive (no result: Pf growth 48h)
COc1ccc(CCC(=O)Nc2ccc3c(c2)OCCO3)cc1	CHX counter 26
Cc1nc2cc(NC(=O)Nc3ccc(Br)cc3)ccc2o1	CHX counter 47, Shiga inhibitor 99
Cc1ccc2nc(NC(=O)C3=NN(c4ccccc4)C(=O)CC3)sc2c1	none
CCC(CC)NC(=O)COC(=O)c1cc(SC)ccc1Cl	none (no result: NS1 function inh)
Cc1ccc(OCC(=O)c2cc(C)n(C)c2C)c([N+](=O)[O-])n1	CHX counter 29.5, Shiga inhibitor 80.3
CC(C)(C)NC(=O)c1cc(F)c(F)cc1Cl	none (no result: Pf growth 96h)
C#C[C@@]1(O)CC[C@@H]2[C@H]3CCC4=C/C(=N\O)CC[C@H]4[C@@H]3CC[C@]21CC	Pf growth 96h inconclusive (no result: NS1 function inh, CHX counter, Shiga inhibitor)
Cc1ccc(C(=O)N/N=C/C=C/c2ccccc2)cc1	CHX counter 24.7, Pf growth 96h 1.65µM
CCCS(=O)(=O)c1c(S(=O)(=O)CCC)c2ccc(C(N)=O)cn2c1C(=O)c1ccc(F)cc1	none
Cc1ccc(C(=O)Cn2cnc3ccccc3c2=O)cc1C	CHX counter 64, Shiga inhibitor 104 (no result: Pf growth 96h)
O=C(CCCc1ccccc1)Nc1ccc(S(=O)(=O)N2CCOCC2)cc1	Pf growth 96h 10µM, Pf growth 48h inconclusive
COc1ccc(OC)c(-n2c(SCC(C)=O)nnc2-c2cccc(S(=O)(=O)N(C)C)c2)c1	Pf growth 96h 11.7µM (no result: Pf growth 48h)
COc1ccc(Cc2noc(CN3CCCN(Cc4ccc(F)cc4)CC3)n2)cc1OC	none
CC(C)CC(NC(=O)CCl)c1ccccc1 (stereo not drawn)	Pf growth 96h inconclusive
Cc1c(Cl)cccc1NC(=O)Nc1ccn(C)n1	Pf growth 96h inconclusive
Cc1ccc(CN(C(=O)c2ccco2)C(C(=O)NC2CCCC2)c2ccc(N3CCOCC3)cc2)cc1 (stereo not drawn)	Pf growth 48h 10.4µM
CC1=NN(c2ccccc2)C(=O)C1N=Nc1ccc(S(N)(=O)=O)cc1 (stereo not drawn)	Pf growth 48h inconclusive
CCOc1ccc(S(=O)(=O)N2CCCC(C(=O)NC3CCCC3)C2)cc1 (stereo not drawn)	none
Cc1cc(C(=O)COc2ccccc2C(N)=O)c(C)n1C	none (no result: NS1 function inh)
CCc1nc(Sc2nnnn2-c2ccccc2)c2c3c(sc2n1)CCCC3	Pf growth 96h inconclusive, Pf growth 48h 12µM
Cc1ccc(C(O)P(=O)(OC2CCCCC2)OC2CCCCC2)cc1 (stereo not drawn)	Pf growth 96h inconclusive (no result: Pf growth 48h)
CN1CCN(S(=O)(=O)c2cccc(C(=O)N(Cc3nnc(-c4ccccc4Cl)o3)C3CC3)c2)CC1	Pf growth 96h 14.7µM, Pf growth 48h inconclusive
Cc1ccc2c(c1)sc[n+]2Cc1ccccc1	CHX counter 42, Shiga inhibitor 82
CCc1ccc2oc(C(=O)NCc3ccc(S(N)(=O)=O)cc3)c(C)c2c1	none
N#Cc1nc(-c2ccc(OCc3ccccc3)cc2)oc1NCc1ccco1	none
N#Cc1nc(-c2ccc(F)cc2)oc1NCc1ccco1	CHX counter 13.0, Shiga inhibitor 85.9
CCOC(=O)C1=C(CC)Nc2ccccc2N=C1NC(=O)Nc1ccc(Cl)c(Cl)c1	Pf growth 96h 2.62µM (no result: Pf growth 48h)
O=C(O)c1cc(O)c(O)c(O)c1	Pf growth 96h 8.5µM, Pf growth 48h inconclusive (no result: NS1 function inh, CHX counter, Shiga inhibitor)
CCCn1nnc(NC(=O)c2ccc(Br)cc2)n1	CHX counter 44.8, Shiga inhibitor 98.8
CCOC(=O)c1sc(=NC(=O)c2ccc(S(=O)(=O)N3CCOCC3)cc2)n(C)c1C	none (no result: CHX counter, Pf growth 96h, Shiga inhibitor, Pf growth 48h)
CC(=O)c1ccc(C(=O)Nc2ccc3c(c2)C(=O)NC3=O)cc1	none

Screening results deposited in PubChem BioAssay by National Center for Advancing Translational Sciences (NCATS).
